Compounds with a hit are over-represented: about 1.3% of the library has one in this group of screens.
PfHsp40 rescue: compounds rescuing yeast from Plasmodium falciparum HSP40 toxicity; S. cerevisiae expressing PfHsp40, growth rescue, ATP luminescence; growth rescue, % at 12.5 µM; 340,000 compounds, 0.68% hits; in the data active = growth rescue above about 28%, passing the limit was not always enough; inconclusive = no clear call, values can overlap the other calls;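 also: yeast W303a lacking pdr1 and pdr3 grown in galactose medium; growth measured after three days at 30 °C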
Mtb hypoxia rep: inhibitors of hypoxia-regulated fluorescent reporter in Mycobacterium tuberculosis; M. tuberculosis hypoxia-regulated fluorescent reporter, fluorescence; 300,000 compounds, 0.1% hits; fluorescence inhibition, % (test concentration not listed); in the data active = fluorescence inhibition mostly above about 23%, no sharp cut-off; inactive = mostly below about 17%
RN4220 kill: kills Staphylococcus aureus RN4220; 330,000 compounds, 0.33% hits; AID 1259311; S. aureus RN4220 growth, OD600, 16 h; inhibition, % (no concentration beside the values); in the data active = inhibition above about 85%;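 also: plate controls were untreated cells for no effect and reference antibiotic for full effect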
TcdB inh: inhibitors of Clostridioides difficile toxin B glycohydrolase; P18177; TcdB glycohydrolase enzymatic assay, plate reader; inhibition, % at 9.99 µM; 350,000 compounds, 0.24% hits; in the data active = inhibition above about 10%
Sa ugtP lethal: compounds lethal to S. aureus RN4220 ugtP deletion mutant; 330,000 compounds, 0.54% hits; OD600 growth, 16 h; growth inhibition, % (no concentration beside the values); AID 1259309; in the data active = growth inhibition above about 68%;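 also: plate controls were untreated wells for no effect and antibiotic for full effect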
MazF activator: increases E. coli MazEF RNase cleavage of RNA; P0AE70; FAM/BHQ RNA-DNA oligo cleavage fluorescence, 5 h; activation, % at 20 µM; 350,000 compounds, 0.32% hits; AID 504720; in the data active = activation above about 50%
Target sequence (P0AE70 whole entry, looked up): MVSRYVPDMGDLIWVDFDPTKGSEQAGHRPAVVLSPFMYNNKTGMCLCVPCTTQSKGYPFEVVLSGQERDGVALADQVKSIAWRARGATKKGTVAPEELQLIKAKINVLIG
* = called active by the depositor; u = inconclusive; x = not tested or not shown; + = active, no number.

SMILES | PfHsp40 rescue | Mtb hypoxia rep | RN4220 kill | TcdB inh | Sa ugtP lethal | MazF activator
CC(C)CC#Cc1ccc2c(c1)O[C@@H](CN(C)C(=O)c1cnccn1)[C@@H](C)CN([C@@H](C)CO)S2(=O)=O | x | x | x | 2.3 | x | x
CCCSc1ccc([C@@H]2[C@@H]3C(=O)N(C)C(=O)[C@@H]3[C@]3(C(=O)OC)CCCN23)cc1OC | 62.8* | x | x | 0.9 | x | 2.0
COc1cccc(N=Nc2ccc3ccccc3c2O)c1 | 0.3 | 5.5 | -4.4 | -0.1 | -4.3 | 76.4*
CO[C@H]1CN(C)C(=O)c2ccc(NC(=O)Nc3ccccc3F)cc2OC[C@H](C)NC[C@@H]1C | x | x | x | -0.2 | x | x
C[C@@]12C(=O)Nc3ccc(Br)cc3C(=O)N1[C@H]1c3ccccc3OC[C@@H]1[C@@H]2c1ccccc1 | 127.6* | x | x | x | x | -3.3
O=C(COc1ccccc1)Nc1ccncc1 | 44.4* | -3.2 | 6.9 | 1.6 | 9.2 | 9.9
CCn1cc(C(=O)O)c(=O)c2cc(F)c(N3CCN(C(=S)NC(=O)c4c(OC)cccc4OC)CC3)cc21 | -0.6 | x | 98.4* | -0.8 | 100.2* | 1.2
Cc1ccc(S(=O)(=O)N(Cc2cccc(C(F)(F)F)c2)C(=O)N2CCN(C)CC2)cc1 | 51.9* | 5.8 | 1.3 | 3.3 | 7.5 | 1.0
C/C(=N\NC(=O)COc1ccc([N+](=O)[O-])cc1)c1ccco1 | 1.1 | x | x | 3.0 | x | 1.6
C=CCc1cc(C=O)cc(OCC)c1OCc1ccc(Cl)cc1 | -1.3 | 3.8 | -17.1 | 1.3 | 99.3* | -1.1
C/C(=N\NC(=O)c1ccccc1O)c1c(O)n(C2CCCCC2)c(=O)[nH]c1=O | 79.3* | 6.6 | 0.9 | -0.2 | -8.3 | 1.0
O=C(NC1CC1)C1=C[C@@H](c2ccccc2)C[C@@H](OCc2ccc(CO)cc2)O1 | -0.9 | x | x | 1.7 | x | 2.0
CO[C@@H]1CN(C)C(=O)c2ccc(NC(=O)C3CCCC3)cc2OC[C@H](C)N(CC2CC2)C[C@@H]1C | x | x | x | -2.3 | x | x
CO[C@@H]1CN(C)C(=O)c2cc(NS(=O)(=O)c3ccc(-c4ccccc4)cc3)ccc2OC[C@H](C)NC[C@@H]1C | x | x | x | 0.9 | x | x
NC(N)=NN=Cc1ccc(OCc2ccccc2Cl)cc1 | x | 10.9 | 100.3* | x | 100.8* | x
O=C(NN=Cc1cccnc1)/C(=C\c1cccs1)NC(=O)c1ccccc1 | x | -2.3 | 4.0 | x | 12.0 | x
Cc1ccc(S(=O)(=O)N(C)N=O)cc1 | -0.5 | -0.2 | 98.7* | -0.1 | 98.6* | -0.2
O=c1c2c([nH]c3ccccc13)CCCC2 | 0.5 | 14.7 | 2.7 | x | -2.1 | 2.6
O=C(COC(=O)c1ccc([N+](=O)[O-])s1)Nc1ccc(F)cc1 | 1.4 | 13.3 | 7.5 | 0.4 | 6.9 | 0.8
Cc1cc(O)c(C=O)c2c1C(=O)Oc1c(CO)c(O)c3c(c1O2)C(O)OC3=O (configuration not stated) | 160.7* | x | x | x | x | -26.0
CC(C)Cn1c(=O)c(C(=O)NN=Cc2cccc(F)c2)c(O)c2ccccc21 | x | 7.2 | 100.5* | x | 99.1* | x
O=C(c1ccccc1F)N1CC[C@@H]2[C@H]1c1cc(-c3ccccc3)ccc1N[C@@H]2CO | x | x | x | 0.0 | x | x
CC(C)(C)c1ccc(NC(=O)COC(=O)c2ccc([N+](=O)[O-])s2)cc1 | 11.5 | 8.0 | 83.2 | x | 99.6* | 4.2
CCOC(=O)C1=CN(Cc2cccc(I)c2)S(=O)(=O)N(C)C1C (configuration not stated) | 0.6 | -13.6 | 2.4 | 0.1 | 7.0 | 3.4
COc1ccc2c(c1)[C@H]1[C@H](CO2)[C@H](c2ccccc2)[C@]2(C)C(=O)Nc3ccc(Cl)cc3C(=O)N12 | 267.6* | x | x | 0.4 | x | -8.5
SMILES | PfHsp40 rescue | Mtb hypoxia rep | RN4220 kill | TcdB inh | Sa ugtP lethal | MazF activator
Cc1nnc(N2C(=O)C(O)=C(C(=O)c3ccco3)C2c2ccc(C(C)(C)C)cc2)s1 (configuration not stated) | 1.5 | 12.8 | -4.4 | x | 5.2 | 191.9*
CC1(O)C[C@]2(C)N(O)C3CCCCC3N2O1 (some centres not stated) | x | 6.9 | 3.7 | x | -4.6 | x
CC(=O)Nc1ccc(S(=O)(=O)N2CCCC(C(=O)O)C2)cc1 (configuration not stated) | -0.8 | 9.6 | 7.3 | 18.0* | 5.6 | 6.6
COc1ccc(N=Nc2ccc(N)nc2N)cc1 | -0.1 | x | x | -0.3 | x | -11.3
COc1cccc(C(=O)N/N=c2\oc3c(OC)cccc3cc2C(=O)NCc2ccccc2)c1 | -0.8 | x | x | 0.4 | x | 4.2
COc1cccc(C(=O)OCC(=O)Nc2cc(C)on2)c1OC | 0.5 | -6.1 | 1.4 | 10.0* | -1.7 | 9.4
Cc1cccc(CS(=O)(=O)c2nnc([C@H](Cc3ccccc3)NC(=O)OC(C)(C)C)o2)c1 | 373.4* | 5.8 | 5.3 | x | 38.1 | -27.4
Cc1cc(C)c(NS(=O)(=O)c2ccc3c(c2)NC(=O)CCS3)c(C)c1 | -0.1 | 4.4 | 55.4 | 0.7 | 3.4 | -12.9
O=C(C[C@@H]1CC[C@@H](NC(=O)C2CCOCC2)[C@@H](CO)O1)Nc1ccccc1 | x | x | x | 0.0 | x | x
O=C(Nc1nnc(C2CC2)s1)c1cc([N+](=O)[O-])ccc1N1CCCCC1 | 2.6 | -3.3 | 88.7* | x | 77.0 | 2.7
CCn1cc(C(=O)O)c(=O)c2cc(F)c(N3CCN(S(=O)(=O)c4ccc(NC(=O)OC)cc4)CC3)cc21 | 1.2 | 6.7 | 97.1* | 0.2 | 99.8* | -0.7
O=C1c2cccc3cccc(c23)C(=O)N1CCN1CCN(C(=S)Nc2ccc(Cl)cc2)CC1 | -1.0 | 3.6 | -1.1 | 1.2 | -5.0 | 1.0
Cc1ccc(NC2=C(NC(=O)c3ccccc3)C(=O)c3ccccc3C2=O)cc1Cl | 10.6 | 7.0 | 86.0* | x | 88.4* | 4.7
CCCNC(=O)Nc1ccc2c(c1)OC[C@@H](C)N(C(=O)C1CCCCC1)C[C@@H](C)[C@@H](OC)CN(C)C2=O | x | x | x | 1.2 | x | x
CCCC(=O)Nc1ccc2c(c1)C(=O)N(C)[C@H]1CC[C@H](CC(=O)NCc3ccccc3)O[C@@H]1CO2 | x | x | x | 0.9 | x | x
CC(=O)OCCn1c2nc(=O)[nH]c(=O)c-2nc2cc(C)c(C)cc21 | -1.8 | -55.6 | 12.7 | -1.8 | 0.5 | 480.0*
NS(=O)(=O)c1ccc(NN=Cc2ccc(C(=O)O)cc2)c([N+](=O)[O-])c1 | x | -6.7 | 4.7 | x | 8.0 | x
O=Nc1c2nc3ccccc3n(O)c-2c2ccccc12 | -0.5 | -72.1 | 9.1 | x | 89.6* | x
FC(F)(F)c1ccccc1C=NN1CCN(Cc2ccccc2)CC1 | x | 7.2 | -2.8 | x | 92.5* | x
COc1ccc2c3c(n(C)c2c1)[C@@H](CO)N(Cc1ccccc1OC)CC31CCN(C)CC1 | x | x | x | -7.0 | x | x
CCOC(=O)C1=C(C)N=c2s/c(=C/c3ccccc3)c(=O)n2C1c1ccc(OC)c(OC)c1 (configuration not stated) | 0.8 | x | x | x | x | 84.7*
CN(CC(=O)Nc1ccccc1Cl)CC(=O)N(C)c1c(N)n(Cc2ccccc2)c(=O)[nH]c1=O | 1.3 | -24.5 | -3.0 | 0.1 | -1.9 | 0.2
